This note sets out measurements from PubChem BioAssay (NCI).

Each structure is given as a SMILES string. About 83,000 compounds went through this panel and 20% of them were active in at least one assay; those are over-represented in the sample as a whole.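 Each cell line was grown in a 96-well plate and treated with one concentration of compound for 48 hours. Values below 10 were considered active.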 A number with no mark means an inactive call. Calls of active or inactive are those of the source.

Holding throughout (experiment): NCI-60 one-dose screen, 48 h (100 = growth as untreated, 0 = no growth, -100 = all killed)
Holding throughout (settings): 10 µM unless noted

The subject of assay [1] is NCI-H23 lung.
In assay [2] the test system is NCI-H226 lung.
The test system of assay [3] is NCI-H322M lung.
Assay [4] deals with HOP-62 NSCLC.
Assay [5] deals with NCI-H460 lung.
In assay [6] the test system is HOP-92 NSCLC.
The test system of assay [7] is NCI-H522 lung.
Assay [8] has as its system A549/ATCC NSCLC.
The test system of assay [9] is 786-0 renal.
For assay [10], the system named is COLO 205 colon.

On to `NC(=O)c1c(NC(=O)c2ccc(C(F)(F)F)cc2)sc2c1CCC(=O)C2`, for which the growth in [1] was -6.8% (active); in assay [2], -24% (active); in assay [3], 92.1%; in assay [4], 13.5%; in [5], 19.1%; in assay [6], -25.3% (active). Further, the growth in assay [7] is -25.9% (active); in [8] it was 12.1%; in assay [9], 24.5%; in assay [10] it was -64.7% (active).

For `CCS(=O)(=O)Nc1ccc(C(=O)CC2(O)C(=O)Nc3ccccc32)cc1` (stereo not given), the growth in assay [1] is 92.5%; in [2], 91.5%; in assay [3], 98.4%; in assay [4] it was 94.6%; in assay [5], 105%; in assay [6] it was 38.2%. In addition, the growth in assay [7] is 105%; in assay [8], 107%; in [9] it was 108%; in assay [10] it was 93.8%.

For `Cc1ccc(/C=N/Nc2nc(Nc3ccccc3)nc(Nc3ccc(S(N)(=O)=O)cc3)n2)cc1`, the growth in [1] was 76.7%; in assay [2], 79.3%; in assay [3], 90.8%; in [4] it was 86.8%; in assay [5] it was 54.7%; in assay [6], 112%. Besides, the growth was 89.5% in assay [7], 83.2% in assay [8], 46.9% in assay [9] and 83.9% in assay [10].

For the compound `Cc1csc(/N=C(N)/N=C(\N)c2cccc(Br)c2)n1`, the growth in assay [1] is 89.1%; in assay [2] it was 88.9%; in [3], 95.6%; in assay [4], 85.3%; in [5], 98.1%; in [6] it was 69.9%. Also, the growth in assay [7] was 80%; in assay [8], 101%; in assay [9] it was 97.3%; in assay [10], 95.3%.

For `CC(C)(C)c1cc(NC(=O)Nc2ccc(-c3cn4c5c(sc4n3)CCc3c[nH]cc3-5)cc2)no1`, the growth in [1] was 13.9%; in [2], 33.9%; in assay [3], 47.6%; in assay [4] it was -28.1% (active); in assay [5], 4.38% (active); in [6], 23.5%. The growth in assay [7] is 32.4%; in [8], 28.7%; in assay [9] it was -29.4% (active); in assay [10] it was -17.2% (active).

Turning to `CC(C)Sc1nc(-c2ccccc2)c(C#N)c(N2CCOCC2)n1`, the growth was 65% in [1]; 55.1% in assay [2]; 38.1% in [3]; 63.7% in assay [4]; 42.2% in [5]; 73.2% in assay [6]. Also, the growth is 82.5% in [7], 37.2% in assay [8], 11.9% in assay [9] and 74% in assay [10].

Consider `CCNC(=O)Oc1ccc(/C(=C(/C)c2ccc(OC)cc2)c2ccc(OCCN3CCCCCC3)cc2)cc1`, for which the growth in assay [1] was 52.8%; in assay [2] it was 87.4%; in assay [3] it was 80.9%; in assay [4], 31.9%; in assay [5], 16.7%; in [6], 49.5%. In addition, the growth is 93.1% in assay [7], 54.4% in [8], 35.5% in assay [9] and -41.1% (active) in [10].

Turning to `CCOC(=O)C1=C(C)NC(C)=C(C(=O)OC(C)C)C1c1cccc(C#N)c1` (stereo not given), the growth in [1] is 96.7%; in [2], 98.1%; in assay [3], 100%; in [4] it was 101%; in assay [5], 101%; in [6] it was 114%. In addition, the growth in assay [7] is 92.7%; in [8], 100%; in assay [9] it was 90.6%; in assay [10], 114%.

In the case of `NC1CC2(CCN(c3cnc(C(=O)Nc4cc(F)cc5cccnc45)cn3)CC2)C1`, the growth is 88.6% in [1]; 93.2% in [2]; 87.4% in [3]; 96% in [4]; 83.8% in assay [5]; 79.7% in [6]. The growth in assay [7] is 93.3%; in [8], 63.2%; in assay [9], 71.8%; in assay [10], 49.9%.

As for `Cc1ccc(-c2cc3nc(C(Cl)Cl)nc(-c4ccc(S(=O)(=O)N(C)C)cc4)n3n2)cc1`, the growth in assay [1] is 90.9%; in assay [2] it was 87.7%; in [3], 107%; in [4] it was 77.9%; in [5] it was 93.5%; in assay [6], 128%. The growth in assay [7] was 89.7%; in [8], 88.4%; in assay [9] it was 97.9%; in assay [10], 98.1%.

As to `CNc1sc(S(=O)(=O)NC)nc1S(=O)(=O)c1ccc(C)cc1`, the growth in assay [1] was 102%; in assay [2], 92.5%; in assay [3], 96.4%; in assay [4], 99.4%; in [5], 109%; in assay [6], 84.9%. Besides, the growth in assay [7] was 94.5%; in [8] it was 98.8%; in assay [9], 99.4%; in assay [10], 112%.

Consider `CCNC(=O)Oc1ccc(/C(=C(/C)c2ccc(Cl)cc2)c2ccc(OCCN3CCCCCC3)cc2)cc1`, for which the growth in [1] was 22.1%; in [2], 80.9%; in assay [3] it was 75.9%; in assay [4], -19.9% (active); in assay [5], -62.3% (active); in assay [6] it was 60%. Besides, the growth was 82.4% in assay [7], 43.9% in assay [8], 22.5% in [9] and -74.5% (active) in [10].

Take `C[C@]12CC[C@H]3[C@@H](CC=C4C[C@@H](O)CC[C@@]43C)[C@@H]1CC[C@@H]2[C@](C)(O)CCc1cccnc1`: the growth was 52.5% in [1]; 73.4% in assay [2]; 79.5% in assay [3]; 61.3% in assay [4]; 63.5% in assay [5]; 66.8% in [6]. Further, the growth in assay [7] was 36.6%; in assay [8], 70.1%; in [9] it was 80.8%; in [10], 70.8%.
